Data from PubChem BioAssay (NCATS).
Records with an inconclusive call do not appear. The source made the active and inactive calls. The call rests on the fitted dose curve; in most records, active means well fitted curve in the direction sought with a large enough effect; inconclusive means small, poorly fitted or top-dose-only effect, or another doubt; inactive means no such curve, though single readings can be large; an effect the other way counts as inactive or inconclusive.

assay: Counterscreen qHTS for small molecule stabilizers of the endoplasmic reticulum resident proteome: GLuc-NoTag assay (AID 1508627); conditions: Gaussia luciferase NoTag secretion counterscreen, luminescence, thapsigargin 100 nM for final 4 h; series mostly up to 76.4 µM; activity change, negative = inhibition: at the top concentration;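 further: SH-SY5Y cells given compound then 100 nM thapsigargin to empty ER calcium; 0% = thapsigargin alone and -100% = DMSO vehicle control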
Outline: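 Counterscreen line: SH-SY5Y-GLuc-NoTag. Seed, 5 h; compound, 19 h; thapsigargin 100 nM, 4 h; 37C/5% CO2. Readout: secreted GLuc luminescence, coelenterazine 0.07x final, no lysis.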

Row | Structure (SMILES) | activity change, negative = inhibition
1 | CC=C(C)C(=O)O[C@H]1C(C)=C2[C@@H]3OC(=O)[C@@](C)(O)[C@@]3(O)[C@@H](OC(=O)CCC)C[C@](C)(OC(C)=O)[C@@H]2[C@@H]1OC(=O)CCCCCCC | 16.5% (inactive)
2 | O=[N+]([O-])c1c2ccccc2cc2ccccc12 | 9.92% [at 157 µM] (inactive)
3 | C[C@H]1CCCC=CC2C[C@H](O)C[C@@H]2[C@H](O)C=CC(=O)O1 (stereo partly drawn) | -51.6% (inactive)
4 | CN1CCN(c2ccc([N+](=O)[O-])c3no[n+]([O-])c23)CC1 | 14.5% (inactive)
5 | Nc1ccc(N=Nc2ccccc2)cc1 | -9.01% [at 157 µM] (inactive)

assay: Confirmatory qHTS for small molecule stabilizers of the endoplasmic reticulum resident proteome: Secreted ER Calcium Modulated Protein (SERCaMP) assay (AID 1508628); conditions: SERCaMP secreted luciferase ER calcium/proteostasis reporter; series mostly up to 76.3 µM; activity change, negative = decrease: at the top concentration; further: nearly all actives have a fitted effect of over 40% in size; further: potency means the concentration at half of the fitted maximal effect; on activity change, negative = decrease: on the % scale 0 is the no-effect control and ±100 the full control effect
Outline: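 GLuc-SERCaMP-expressing SH-SY5Y cells, pretreated 16 h with compound, are challenged with thapsigargin to empty ER calcium stores; after 4 h, coelenterazine is added directly to the medium and luminescence is imaged.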

Row | Structure (SMILES) | activity change, negative = decrease | Potency
6 | CC=C(C)C(=O)O[C@H]1C(C)=C2[C@@H]3OC(=O)[C@@](C)(O)[C@@]3(O)[C@@H](OC(=O)CCC)C[C@](C)(OC(C)=O)[C@@H]2[C@@H]1OC(=O)CCCCCCC | 12.7% (inactive) | –
7 | O=[N+]([O-])c1c2ccccc2cc2ccccc12 | 10.1% [at 156 µM] (inactive) | –
8 | C[C@H]1CCCC=CC2C[C@H](O)C[C@@H]2[C@H](O)C=CC(=O)O1 (stereo partly drawn) | -51.1% (inactive) | –
9 | CN1CCN(c2ccc([N+](=O)[O-])c3no[n+]([O-])c23)CC1 | -9.86% (inactive) | –
10 | Nc1ccc(N=Nc2ccccc2)cc1 | – | 44700 nM (active)

assay: Cell Viability qHTS for small molecule stabilizers of the endoplasmic reticulum resident proteome (AID 1508629); conditions: cell viability counter-screen, 100 nM thapsigargin for final 4 h;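 further: compound exposure about 46 h in total before the viability read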; further: potency means the concentration at half of the fitted maximal effect;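 on max response: human SH-SY5Y neuroblastoma cells carrying the GLuc-SERCaMP reporter; on the % scale 0 is the no-effect control and ±100 the full control effect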

Row | Structure (SMILES) | Potency | max response
11 | CC=C(C)C(=O)O[C@H]1C(C)=C2[C@@H]3OC(=O)[C@@](C)(O)[C@@]3(O)[C@@H](OC(=O)CCC)C[C@](C)(OC(C)=O)[C@@H]2[C@@H]1OC(=O)CCCCCCC | 282 nM (active) | –
12 | O=[N+]([O-])c1c2ccccc2cc2ccccc12 | – | -4.03% (inactive)
13 | C[C@H]1CCCC=CC2C[C@H](O)C[C@@H]2[C@H](O)C=CC(=O)O1 (stereo partly drawn) | 70.8 nM (active) | –
14 | Nc1ccc(N=Nc2ccccc2)cc1 | – | 1.98% (inactive)

assay: Primary qHTS for small molecule stabilizers of the endoplasmic reticulum resident proteome: Secreted ER Calcium Modulated Protein (SERCaMP) assay (AID 1508630); conditions: SH-SY5Y GLuc-SERCaMP (Gaussia luciferase released on ER calcium loss) secretion, thapsigargin, luminescence; series mostly up to 38.4 µM; activity change, negative = inhibition: at the top concentration; further: on the % scale 0 is the no-effect control and ±100 the full control effect
Outline: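 The SH-SY5Y reporter protocol was run at 3 concentrations up to 38.3 uM (primary) or 11 concentrations (follow-up): 16 h compound, 100 nM thapsigargin for 4 h, then extracellular luciferase luminescence.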

Row | Structure (SMILES) | activity change, negative = inhibition | Potency
15 | CC=C(C)C(=O)O[C@H]1C(C)=C2[C@@H]3OC(=O)[C@@](C)(O)[C@@]3(O)[C@@H](OC(=O)CCC)C[C@](C)(OC(C)=O)[C@@H]2[C@@H]1OC(=O)CCCCCCC | 182% (inactive) | –
16 | CC(C)[C@H]1C(=O)N[C@H](CO)Cc2c[nH]c3cccc(c23)N1C | 210% (inactive) | –
17 | CCCCCCCCc1ccc(O)cc1 | 14.2% [at 76.3 µM] (inactive) | –
18 | CCCCCCCCCC(CC)c1ccc(S(=O)(=O)O)cc1 (stereo not drawn) | 72.8% [at 76.3 µM] (inactive) | –
19 | CC(=Cc1csc(C)n1)[C@@H]1C[C@H]2O[C@@H]2CCC[C@H](C)[C@@H](O)[C@@H](C)C(=O)C(C)(C)[C@@H](O)CC(=O)O1 | 80.5% (inactive) | –
20 | C#C[C@]1(O)C=C[C@@H]2[C@@H]3CCC4=CC(=O)CC[C@@H]4[C@H]3CC[C@@]21CC | 41.9% (inactive) | –
21 | O=[N+]([O-])c1ncc[nH]1 | 137% (inactive) | –
22 | C[C@]12CCC(=O)C(O)=C1CC[C@@H]1[C@H]3CCC(=O)[C@@]3(C)CC[C@@H]12 | 27.1% (inactive) | –
23 | CCCCCC[C@H]1C(=O)O[C@H](C)[C@H](NC(=O)c2cccc(NC=O)c2O)C(=O)O[C@@H](C)[C@@H]1OC(=O)CC(C)C | 7.44% (inactive) | –
24 | CC(=O)O[C@@]12CO[C@H]1C[C@H](O)[C@@]1(C)C(=O)[C@H](O)C3=C(C)[C@@H](O)C[C@@](O)([C@@H](OC(=O)c4ccccc4)[C@@H]21)C3(C)C | 0% (inactive) | –
25 | CS(=O)(=O)c1ccc(C(=O)C2C(=O)CCCC2=O)c([N+](=O)[O-])c1 | -22.2% [at 76.3 µM] (inactive) | –
26 | CCCN(CCC)c1c([N+](=O)[O-])cc(S(N)(=O)=O)cc1[N+](=O)[O-] | 32.1% [at 76.3 µM] (inactive) | –
27 | CC1=C(O)C(=O)C=C2C1=CC=C1[C@@]2(C)CC[C@@]2(C)[C@@H]3C[C@](C)(C(=O)O)CC[C@]3(C)CC[C@]12C | – | inactive
28 | COC1=CC(C)=C[C@@H](C)[C@@H](O)[C@@H](C)CC(C)=CC=C[C@H](OC)[C@H]([C@@H](C)[C@@H](O)[C@H](C)[C@@]2(O)C[C@@H](O)[C@H](C)[C@@H](C(C)C)O2)OC1=O | 65.9% (inactive) | –
29 | CO[C@H]1CCC(O[C@H]2C[C@H]([C@]3(C)CC[C@]4(C[C@H](O)[C@@H](C)[C@@H]([C@@H](C)C=C(C)C(=O)[C@H](C)C[C@H](C)C(=O)O)O4)O3)O[C@]3(O[C@@H]([C@H]4O[C@@](O)(CO)[C@H](C)C[C@H]4C)C[C@H]3C)[C@H]2C)O[C@H]1C (stereo partly drawn) | 183% (inactive) | –
30 | CCNC(=O)CC1N=C(c2ccc(Cl)cc2)c2cc(OC)ccc2-n2c(C)nnc21 (stereo not drawn) | 179% (inactive) | –
31 | O=C1C=CC[C@@H]2[C@H]3CCCN4CCC[C@@H](CN12)[C@@H]34 | – | inactive
32 | Nc1ccc(Sc2ccc(N)cc2)cc1 | -29.6% [at 76.3 µM] (inactive) | –
33 | N#C[C@H](O[C@@H]1O[C@H](CO[C@@H]2O[C@H](CO)[C@H](O)[C@H](O)[C@H]2O)[C@H](O)[C@H](O)[C@H]1O)c1ccccc1 | 74.4% (inactive) | –
34 | COc1nn(CSP(=S)(OC)OC)c(=O)s1 | 21.8% [at 76.3 µM] (inactive) | –
35 | CC(C)N[C@@H]1CCn2c(=O)[nH]c3cccc(c32)[C@@H]1O | 44.9% (inactive) | –
36 | C[C@]12CC[C@H]3[C@@H](CCC4=CC(=O)CC[C@@]43C)[C@H]1CC[C@H]2OC(=O)CCC1CCCC1 | 125% (inactive) | –
37 | O=S(=O)(O)C(F)(F)C(F)(F)C(F)(F)C(F)(F)C(F)(F)C(F)(F)C(F)(F)C(F)(F)F | 40.8% [at 76.3 µM] (inactive) | –
38 | C=CCON=C(C[C@H]1O[C@@H]2O[C@]3(C)CC[C@@H]4[C@H](C)CC[C@@H]([C@H]1C)[C@@]24OO3)[C@H]1O[C@@H]2O[C@]3(C)CC[C@H]4[C@H](C)CC[C@@H]([C@@H]1C)[C@@]24OO3 | 88.8% (inactive) | –
